Screening results deposited in PubChem BioAssay by The Scripps Research Institute Molecular Screening Center.
GPR151 activ: activators of human GPR151, primary screen, cell-based, PathHunter beta-arrestin, luminescence. PathHunter beta-arrestin GPR151 cells. activation, % at 11.2 µM. actives 1% (n = 650,000); in the data active = activation above about 4.9%;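 also: 0% = median of compound wells and 100% = cells with positive control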
FBW7 act: FBW7 E3 ligase activators, primary screen, biochemical, AlphaScreen, human. F-box/WD repeat-containing protein 7 (Homo sapiens), Q969H0. AlphaScreen FBW7–phospho-cyclin E peptide binding, activator screen. normalized activity (activation), % at 26.1 µM. actives 0.13% (n = 650,000). AID 1259310, 2017; in the data active = normalized activity above about 1.9%;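 also: purified mutant Fbw7 with reduced substrate affinity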
MITF inh: MITF inhibitors, primary screen, biochemical, AlphaScreen, human | actives 0.91% (n = 650,000) | Microphthalmia-associated transcription factor (Homo sapiens), O75030 | AID 1259374, 2018 | inhibition, % at 2.6 µM | AlphaScreen MITF homodimerization, bead proximity signal; in the data active = inhibition above about 50%;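 also: 0% = vehicle wells with protein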
Target sequence (O75030 whole entry, looked up): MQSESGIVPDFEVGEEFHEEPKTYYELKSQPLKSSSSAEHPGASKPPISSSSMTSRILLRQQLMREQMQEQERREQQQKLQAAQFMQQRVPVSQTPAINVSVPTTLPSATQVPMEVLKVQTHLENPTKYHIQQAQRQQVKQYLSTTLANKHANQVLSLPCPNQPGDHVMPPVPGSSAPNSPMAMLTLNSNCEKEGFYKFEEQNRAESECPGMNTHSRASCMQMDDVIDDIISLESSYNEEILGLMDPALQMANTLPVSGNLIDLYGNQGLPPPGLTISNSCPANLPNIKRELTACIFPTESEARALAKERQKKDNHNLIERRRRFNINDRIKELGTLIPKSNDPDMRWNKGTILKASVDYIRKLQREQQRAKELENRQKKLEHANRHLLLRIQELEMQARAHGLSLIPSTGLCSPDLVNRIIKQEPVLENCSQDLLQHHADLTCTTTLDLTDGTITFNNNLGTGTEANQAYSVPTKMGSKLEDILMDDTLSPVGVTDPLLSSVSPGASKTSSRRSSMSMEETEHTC
TEAD-YAP inh: TEAD-YAP interaction inhibition, primary screen, TEAD-YAP interaction inhibitor project, luminescence, HEK-TIYL cells; TEAD-Gal4/YAP UAS-luciferase luminescence; inhibition, % at 9.12 µM; actives 1.4% (n = 640,000); in the data active = inhibition above about 32%;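 also: 0% = median of test compound wells and 100% = reference inhibitor wells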
GPR151 confirm: GPR151 activators, triplicate retest, confirmation, cell-based, PathHunter beta-arrestin, luminescence; 6,700 tested, under 10 active; shares compounds with GPR151 activ; GPR151 PathHunter beta-arrestin cells, 90 min; % of EA-reagent control over plate median; activation, % at 11.2 µM;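 active = mean percent activation across replicates above the confirmation screen cutoff of 4.91%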
GPR119 counter: GPR119 activators in beta-arrestin cells, counter-screen for GPR151 activator project, cell-based, PathHunter beta-arrestin, luminescence, triplicate; 90 min; 0 = compound-well median, 100 = enzyme-acceptor control; shares compounds with GPR151 activ; actives 0.3% (n = 6,700); activation, % at 11.2 µM; AID 1508611, 2020;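 active = mean percent activation in the counterscreen above 29.09%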;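 also: counterscreen on off-target GPR119 to flag nonselective hits from the GPR151 activator screen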
* marks the source's active call; other numbers are inactive results. Rows were chosen to be rich in hits. Some 3.5% of all compounds tested hit in one or more screens of this group.

`Cn1c(SCC(=O)c2cccc(Br)c2)nnc1-c1ccccn1` gave GPR151 activ 4.9*, FBW7 act -0.1, MITF inh -2.0, TEAD-YAP inh -1.9, GPR151 confirm 0.2 and GPR119 counter 2.0.
CCOC(=O)/C(N=Nc1sc(C(=O)OCC)c(C)c1C(=O)OCC)=C(\O)CCl was read as GPR151 activ 6.7*, FBW7 act -0.2, MITF inh 2.8, TEAD-YAP inh -5.3, GPR151 confirm 0.9 and GPR119 counter -3.0.
Screening COc1ccc(-c2nnc(SCc3nc4ccccc4[nH]3)n2-c2ccccc2)cc1OC returned GPR151 activ 5.0*, FBW7 act 0.2, MITF inh -13.8, TEAD-YAP inh -13.3, GPR151 confirm -0.6 and GPR119 counter -1.9.
For COc1cc(C2CC(=O)Nc3c2ccc2ccccc32)ccc1OCc1ccccc1 (stereo not drawn) the results were GPR151 activ -0.6, FBW7 act 0.0, MITF inh 5.6 and TEAD-YAP inh -3.1.
`O=C(NCCC1=CCCCC1)C1CC(=O)N(C2CCCC2)C1` (stereo not drawn) gave GPR151 activ 5.5*, FBW7 act 0.0, MITF inh -1.3, TEAD-YAP inh 0.0, GPR151 confirm 0.1 and GPR119 counter 6.8.
Screening CC(=O)n1cc(/C=c2\sc3nc4cc(C)c(C)cc4n3c2=O)c(-c2ccc(F)cc2)n1 returned GPR151 activ 6.1*, FBW7 act 0.0, MITF inh -12.1, TEAD-YAP inh -6.8, GPR151 confirm 1.1 and GPR119 counter -7.1.
For COc1ccc(-c2cc(NC(=NCc3ccco3)SC)n[nH]2)c(OC)c1 the results were GPR151 activ 0.3, FBW7 act 0.6, MITF inh 9.8 and TEAD-YAP inh 23.9.
Cc1cccc(C(=O)Nc2ccc(Br)cc2F)c1[N+](=O)[O-] was read as GPR151 activ 1.4, FBW7 act -0.1, MITF inh 0.9 and TEAD-YAP inh -64.6.
For CCOC(=O)c1c(C)oc2ccc(OC(=O)c3ccc([N+](=O)[O-])o3)cc12 the results were GPR151 activ -0.6, FBW7 act 0.0, MITF inh 4.6 and TEAD-YAP inh 3.5.
`O=C1c2cccc3c([N+](=O)[O-])ccc(c23)C(=O)N1CCc1ccccc1` gave GPR151 activ 6.9*, FBW7 act 0.1, MITF inh 14.2, TEAD-YAP inh 3.8, GPR151 confirm 0.0 and GPR119 counter 1.1.
`Cc1c(-c2ccccc2)oc2c(C(=O)N3CCNC(=O)C3)cccc2c1=O` gave GPR151 activ 0.5, FBW7 act 0.2, MITF inh 9.8 and TEAD-YAP inh -1.8.
Fc1ccccc1CSc1nnc(-c2cnccn2)n1Cc1ccco1 was read as GPR151 activ 9.9*, FBW7 act -0.3, MITF inh 2.5, TEAD-YAP inh -33.7, GPR151 confirm 0.0 and GPR119 counter 19.6.
Screening COc1ccc(-c2nc(NCc3cccnc3)c3ncn(C(C)C)c3n2)cc1 returned GPR151 activ 4.3, FBW7 act 0.7, MITF inh 11.2 and TEAD-YAP inh 4.0.
COc1cc(/C=C2/NC(=O)NC2=O)ccc1OCc1cccc(C(=O)O)c1 was read as GPR151 activ -2.5, FBW7 act -0.2, MITF inh -8.3 and TEAD-YAP inh 22.8.
Screening Cc1ccccc1CN1CCN(Cc2ccn[nH]2)CC1CCO (stereo not drawn) returned GPR151 activ 6.0*, FBW7 act 0.0, MITF inh 9.1, TEAD-YAP inh -4.5, GPR151 confirm -1.3 and GPR119 counter -8.3.
`CCCCC(=O)Nc1nnc(S(=O)(=O)N(CC)c2ccc(Cl)cc2)s1` gave GPR151 activ 5.7*, FBW7 act -0.1, MITF inh -6.4, TEAD-YAP inh 6.4, GPR151 confirm 1.1 and GPR119 counter 3.2.
Screening CCOC(=O)C1C(=O)NC(SCC(=O)Nc2ccc(Br)cc2)=C(C#N)C1c1ccccc1OCC (stereo not drawn) returned GPR151 activ 8.5*, FBW7 act -0.1, MITF inh -11.0, TEAD-YAP inh -5.5, GPR151 confirm -0.1 and GPR119 counter 11.1.
Screening CCc1cc(NCc2cccs2)n2nc3nc(C)cc(C)c3c2n1 returned GPR151 activ -0.1, FBW7 act -0.2, MITF inh -8.2 and TEAD-YAP inh -2.9.
For CCC(=O)Nc1nc(C)c(-c2csc(Nc3cc(OC)ccc3OC)n2)s1 the results were GPR151 activ -0.4, FBW7 act -0.1, MITF inh 16.4 and TEAD-YAP inh 6.0.
Screening O=C(NC(=S)Nc1cccc([N+](=O)[O-])c1)C1CCC1 returned GPR151 activ 1.4, FBW7 act -0.2, MITF inh 9.6 and TEAD-YAP inh 0.1.
For O=C(Nc1ccc2oc(-c3cccc(I)c3)nc2c1)c1ccc(-c2cccc([N+](=O)[O-])c2)o1 the results were GPR151 activ -1.1, FBW7 act 0.3, MITF inh -6.4 and TEAD-YAP inh 2.4.
For COc1ccc(C)cc1S(=O)(=O)NCC1CCCO1 (stereo not drawn) the results were GPR151 activ -0.4, FBW7 act -0.1, MITF inh 2.4 and TEAD-YAP inh 1.8.
Screening COC(=O)c1ccccc1C(=O)c1cccc2ccccc12 returned GPR151 activ 10.1*, FBW7 act -0.2, MITF inh -3.4, TEAD-YAP inh 1.3, GPR151 confirm 0.2 and GPR119 counter -3.9.
Screening CC(C)NCC(O)CNC(C)C1COc2ccccc2O1 (stereo not drawn) returned GPR151 activ 2.5, FBW7 act 0.0, MITF inh -2.7 and TEAD-YAP inh -1.0.
`COc1ccc(-c2noc(CN(C(=O)c3ccccc3F)C(C)C)n2)cc1` gave GPR151 activ 5.4*, FBW7 act -0.1, MITF inh 16.1, TEAD-YAP inh -5.0, GPR151 confirm 0.1 and GPR119 counter 9.6.
Screening Cc1cccc(Cn2c(CN3CCC(C)CC3)nc3c2c(=O)n(C)c(=O)n3C)c1 returned GPR151 activ 0.6, FBW7 act 0.0, MITF inh 11.8 and TEAD-YAP inh -0.3.
For Cc1ccc(Cn2c(CN3CCCC(C)C3)nc3c2c(=O)n(C)c(=O)n3C)cc1 (stereo not drawn) the results were GPR151 activ 4.9*, FBW7 act -0.2, MITF inh -9.7, TEAD-YAP inh 10.5, GPR151 confirm 0.6 and GPR119 counter -3.6.
`COc1ccc(C2C(C#N)=C(NC(=O)c3ccccc3OC)Oc3c2ccc2ccccc32)cc1OC` (stereo not drawn) gave GPR151 activ 3.4, FBW7 act -0.1, MITF inh 9.0 and TEAD-YAP inh 5.6.
